JMJD2A Tudor inh – qHTS Assay for Inhibitors of JMJD2A-Tudor Domain; Lysine-specific demethylase 4A (Homo sapiens), O75164; AlphaScreen JMJD2A-Tudor / H3K4me3 peptide binding; Potency, µM (top dose mostly 114 µM), hits mostly inhibitors; actives 4.4% (n = 390,000); AID 504339, 2011; also: nearly all actives have a fitted effect of over 50% in size
HP1b chromo inh – HTS for Inhibitors of HP1-beta Chromodomain Interactions with Methylated Histone Tails; Potency, µM (doses to about 114 µM), usual class: inhibitors; AID 540317, 2011; AlphaScreen HP1-beta / biotin-H3K9me3 peptide binding; actives 0.56% (n = 390,000); also: nearly all actives have a fitted effect of over 70% in size
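AlphaScreen: HP1-beta (50 nM) preformed 30 min with biotin-H3(1-18)K9me3 peptide (50 nM) in PBS pH 7.4, 0.01% Tween-20. Compound added for 30 min at RT, then streptavidin donor/nickel chelate acceptor beads (10 ug/mL) for 30 min.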
L3MBTL1 block – qHTS Assay for the Inhibitors of L3MBTL1; Potency, µM (top dose mostly 57.1 µM), most hits filed as inhibitors; AID 485360, 2010; Lethal(3)malignant brain tumor-like protein 1 (Homo sapiens), Q9Y468; actives 0.66% (n = 230,000); AlphaScreen L3MBTL1–H3K9me1 peptide binding; also: nearly all actives have a fitted effect of over 60% in size
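L3MBTL1 50 nM + b-AHA-H3(1-15)K9me1 75 nM, 30 min RT; compound added, 30 min RT; streptavidin donor/Ni-chelate acceptor beads 10 ug/mL each final, 30 min RT dark; AlphaScreen read.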
BAZ2B block – qHTS Assay for Inhibitors of BAZ2B; Bromodomain adjacent to zinc finger domain protein 2B (Homo sapiens), Q9UIF8; AlphaScreen BAZ2B-H3K14Ac peptide displacement; Potency, µM (series often up to 114 µM), most hits filed as inhibitors; actives 4.4% (n = 360,000); AID 504333, 2011; also: nearly all actives have a fitted effect of over 60% in size
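AlphaScreen displacement: compounds (up to 110uM) incubated 30 min at room temperature with a preformed 50 nM BAZ2B/50 nM biotinylated H3K14Ac peptide complex in PBS pH 7.4 with Tween-20. Donor and acceptor beads at 10 ug/mL final added, 20 min light-protected before reading.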
G9a block – qHTS Assay for Inhibitors of Histone Lysine Methyltransferase G9a; Histone-lysine N-methyltransferase EHMT2 (Homo sapiens), Q96KQ7; G9a H3K9 monomethylation, AlphaScreen, 2 h; Potency, µM (series often up to 102 µM), hits mostly inhibitors; actives 8.8% (n = 350,000); also: nearly all actives have a fitted effect of over 75% in size
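Using a bead-based AlphaScreen, monomethylated H3K9 product from 2 h room-temperature reactions (G9a 20 nM, peptide 500 nM, SAM 20 uM) was detected with 0.5 ug/mL rabbit anti-H3K9me1 antibody.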
Sfp inh – qHTS Assay for Inhibitors of Bacillus subtilis Sfp phosphopantetheinyl transferase (PPTase); actives 3.5% (n = 310,000); 4'-phosphopantetheinyl transferase ffp (Bacillus subtilis), Q9F4F7; Biochemical Sfp PPTase activity, qHTS; Potency, µM, usual class: inhibitors;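 also: the enzyme is Sfp with the accession as filed and its product quenches rhodamine fluorescence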
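Sfp 15 nM + cpd, 15 min RT; start w/ rhodamine-CoA 5 uM, BHQ-2-YbbR 12.5 uM (final); 50 mM Hepes pH 7.6, 10 mM MgCl2, 0.01% NP-40, 0.01% BSA; read 525/598 nm at 0 and 30 min.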
Hits are given with their value; . = inactive; ? = inconclusive; / = not tested or not shown; ! = not confirmed by another sample; [ ] = dose if it differs, or a comment. Sampled rows, rich in hits. Any-hit rate of the full collection: about 12%. Calls follow the shape of the dose curve; as a rule, active = well fitted curve in the direction sought with a large enough effect; inconclusive = small, poorly fitted or top-dose-only effect, or another doubt; inactive = no such curve, though single readings can be large; an effect the other way counts as inactive or inconclusive.

SMILES	JMJD2A Tudor inh	HP1b chromo inh	L3MBTL1 block	BAZ2B block	G9a block	Sfp inh
ONCc1ccccc1	/	/	/	/	/	12.6µM
CCOC(=O)c1[nH]c2ccc(Br)cc2c1NC(=O)CCN1CCC(C(=O)OCC)CC1	.[11.4 µM]	.	.	.	50.1µM	.
CC1(C)Oc2ccc(C(=O)NNC(=O)Nc3ccccc3)cc2NC1=O	.	.	/	.	.	.
COc1ccc(CC(=O)NNC(=O)CSc2nnc(Cc3ccc(OC)cc3)n2-c2ccccc2)cc1	.	.	.	.	10µM	.
COc1ccc(NC(=O)Nc2c(SC)nsc2SC)cc1	.[11.4 µM]	.	.	.	39.8µM	.
CCOc1ccc(NC(=O)c2ccccc2NC(=O)c2cccnc2)cc1	.	.	.	.	.	.
COc1cccc(NC(=O)Nc2cccc(C(=O)O)c2)c1	.	.	.	.	.	.
COC(=O)c1cc2oc3ccccc3c2n1CC(=O)Nc1ccc(OC)c(OC)c1	.	.	/	.	.	/
CCn1c2ccc(C)cc2c2nnc(SCCN3CCCCC3)nc21	.	.	/	.	.	.
Cc1c(NC(=O)c2cc(-c3ccc(Cl)cc3)on2)c(=O)n(-c2ccccc2)n1C	?	.	/	.	.	.
C=CCn1c(SCC(=O)N(C)C2CCCCC2)nnc1C1CC1	.	.	.	/	/	/
COc1ccc(OC)c(S(=O)(=O)Nc2ccc(O)c3ccccc23)c1	?	70.8µM	.	44.7µM	5.62µM	20µM
O=C(NC1CCCCCC1)c1c(O)c2ccccc2[nH]c1=O	.	.	.	.	?	.
O=C(Nc1ccc2c(c1)OCO2)c1cc(-c2ccncc2)nc2ccccc12	?	?	/	?	50.1µM	.
Cc1cc(Nc2ccc(Cl)cc2)nc(NCc2ccccc2)n1	?	.	.	?	.	20µM
O=C(COC(=O)c1ccccn1)Nc1nc(-c2cccc([N+](=O)[O-])c2)cs1	.	.	/	56µM	.	.
CC(C)CC(=O)NC(=S)Nc1cc(C(F)(F)F)ccc1N1CCOCC1	.	.	.	.	79.4µM	.
Cc1cccc2sc(NC(=O)Cn3cccc3)nc12	?	.	.	?	45µM	.
Cc1cccc(NC(=O)c2cccc(C(=O)Nc3cccc(C)n3)c2)n1	.	.	.	.	?	.
CCc1c(C)sc(NC(=O)c2ccco2)c1C#N	.	.	/	.	/	.
CC(C)c1nnc(NC(=O)CCS(=O)(=O)c2nc(-c3cccs3)cc(C(F)(F)F)n2)s1	.	.	.	89µM	1.8µM	.
O=C(Nc1nc(-c2ccc(Br)cc2)ns1)c1ccccc1F	.	.	/	.	.	/
Cc1nc(NC(=O)c2ccccc2)sc1-c1csc(NCCc2ccccc2)n1	?	.	/	?	40µM	.
Nc1c(C(=O)CSc2nc3ccccc3o2)c(=O)[nH]c(=O)n1C1CC1	.	.	.	.	.	/
CCSc1nc2c(c(=O)[nH]1)C(c1ccc(C)cc1)C1=C(CCCC1=O)N2 (stereo not given)	.[11.4 µM]	.	.	.	.	.
SMILES	JMJD2A Tudor inh	HP1b chromo inh	L3MBTL1 block	BAZ2B block	G9a block	Sfp inh
COc1ccccc1N1CCN(/N=C\c2ccc(C)o2)CC1	.	?	.	.	?	79µM
CCN(CC)c1ccc(NC(=O)c2cnn(CC)c2)cc1	?	?	.	40µM	16µM	.
CC1C/C(=C/c2cccs2)C(=O)/C(=C/c2cccs2)C1 (stereo not given)	?	?	.	?	35µM	.
CCc1cccc(C)c1Nc1c(-c2ccc(N3CCOCC3)cc2)nc2ncccn12	39.8µM	?	/	28.2µM	10µM	/
C#CCOCCOCCOCCNc1nc(N2CCN(C(=O)[C@H]([C@@H](C)CC)n3cc([C@@H](N)CO)nn3)CC2)nc(N2CCN(C(=O)[C@H](Cc3cc4ccccc4[nH]3)n3cc([C@@H](N)Cc4ccc(O)cc4)nn3)CC2)n1	/	/	/	14µM	?	?
CC(=O)c1ccc(N2C(=O)N(Cc3cc(C)ccc3C)c3ccccc3S2(=O)=O)cc1	.	.	/	.	.	/
C(=N\Nc1ncnc2ccccc12)/c1ccccc1	.[11.4 µM]	.	?	?	.	.
COC(=O)C1C(O)=C(C=NC2CCCCC2)C(=O)CC1(C)C (stereo not given)	.[11.4 µM]	.	.	.	.	.
COc1ccccc1N/C(N)=N/c1nc(CSc2ccc(C)cc2)cc(=O)[nH]1	79µM	.	.	.	.	.
COc1ccc(NC(=O)[C@@H]2[C@@H]3C(=O)N(C4CCCCC4)C(=O)[C@@H]3C3c4ccccc4C=CN32)cc1 (stereo not given in full)	.	.	.	/	?	.
Cc1c(NS(=O)(=O)c2cc(C(=O)NCc3cccc(Cl)c3)ccc2Cl)c(=O)n(-c2ccccc2)n1C	.	.	/	/	/	/
CN1CCc2c(sc3c2c(=O)n(-c2ccccc2)c2nnc(SCc4ccccc4)n32)C1	89µM	.	/	.	?	.
Clc1ccc(-c2cn3cccnc3n2)cc1Cl	.	.	/	.	.	.
CCCc1[nH][nH]c(=O)c1C(c1cccc(Cl)c1)C(C#N)C#N (stereo not given)	.	.	/	?	79µM	.
C=CCOc1ccc(C=CC(=O)c2c(O)c(OC)c(OC)c(OC)c2OC)cc1	14.1µM	50.1µM	/	/	/	/
O=C(O)c1ccccc1Nc1ccc(CCc2ccc(Cl)c(Cl)c2)cc1	/	/	/	/	/	.
Cc1c(C#N)c(NC(=O)CCl)n(Cc2ccc(F)cc2)c1C	.	.	/	.	?	.
OC1OC[C@@H](O)[C@H](O)[C@@H]1O (stereo not given in full)	/	/	/	/	.	.
CCCn1c(NC(=O)CN2C(=O)NC3(CCCCC3)C2=O)nc2ccccc21	.	.	.	.	.[12.7 µM]	/
O=C(O)c1cccc(N/N=C/c2cccc3ccccc23)c1	.	.	/	.	35µM	.
CCCNC(=O)CCc1c(C)nc2nc(CNC(=O)c3ccccc3)nn2c1C	.	.	/	.	.	/
O=C(Nc1nc(-c2ccc(Cl)cc2)cs1)c1cccnc1	.[11.4 µM]	?	/	.	40µM	.
O=C(C[C@@H]1C/C=C\CCCC(=O)OC[C@@H]2CCCN2C1=O)N[C@H](CO)Cc1ccccc1	.	.	.	/	/	/
CCn1cc(C(=O)NC(=S)Nc2ccccc2Br)cn1	.	.	/	.	?	.
